Bioassay records (PubChem BioAssay)
GRIN3A LBD mod: binders of NR3A ligand-binding domain, primary screen, biophysical, differential scanning fluorimetry, uHTS; Glutamate receptor ionotropic, NMDA 3A (GRIN3A) ligand-binding domain; NR3A LBD differential scanning fluorimetry, Tm shift; 0% = protein alone, 100% = glycine-bound protein; Tm shift relative to glycine control, % at 25 µM; 340,000 tested, 2.5% active; AID 1259313, 2017;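 active means melting temperature shift of at least 10% of the positive control shift, at one fixed dose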
SKN-1 inh: suppressors of acrylamide-induced Pgst-4::GFP reporter in worms, primary screen, SKN-1 inhibitor project, whole organism, uHTS, GFP/RFP fluorescence ratio, strain VP596 | C. elegans VP596 Pgst-4::GFP/RFP ratio, 24 h | 360,000 tested, 0.49% active | AID 624304, 2012 | inhibition, % at 21.8 µM;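 active means interference check ratio from 0.5 to 1.5 plus GFP to RFP signal ratio inhibition reaching or exceeding a fixed threshold, cut at about 30% in these data, passing the limit was not always enough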
SMARCA2 act: SMARCA2 (BRM) function activators, primary screen, cell-based, luminescence, high throughput | MG213 cells, MMTV-luciferase reporter, dexamethasone, overnight | activation, % at 9.1 µM | 370,000 tested, 1% active; in the data active means activation above about 7.8%;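 further: 0% = vehicle wells and 100% = reference activator wells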
Vif inh: HIV Vif self-association inhibitors, primary screen, imaging, HEK293T, single point; HEK293T cells, Vif self-association by quenched fluorescence, 24 h; inhibition, % at 7.49 µM; 340,000 tested, 0.35% active; AID 602346, 2012; in the data active means inhibition above about 50%, passing the limit was not always enough; inconclusive means no clear call, values can overlap the other calls; inactive means below about 31%
NadD block: inhibitors of S. aureus NadD, primary screen, biochemical, colorimetric, uHTS; Nicotinate-nucleotide adenylyltransferase NadD (Staphylococcus aureus N315); purified NadD enzyme, colorimetric absorbance read-out; inhibition, % at 20 µM; 360,000 tested, 0.78% active; AID 602399, 2012; in the data active means inhibition above about 26%
esBAF inh: Bmi1 luciferase reporter increase in mESCs, primary screen, esBAF inhibitor project, mouse ES cells, Bmi1 luciferase knock-in, single point. 24 h; 100% = twice the neutral-well signal. 350,000 tested, 2% active. AID 602393, 2012. reporter increase, % at 12.5 µM; in the data active means activation above about 40%; inconclusive means no clear call, values can overlap the other calls;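 further: 0% = median of the plate's neutral control wells and 100% = double that signal; a rise in the Bmi1 reporter signal indicates esBAF inhibition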
Numbers without * were called inactive; u = inconclusive; x = no result shown. Compounds with a hit are over-represented: about 5.2% of the library has one in this group of screens.

SMILES	GRIN3A LBD mod	SKN-1 inh	SMARCA2 act	Vif inh	NadD block	esBAF inh
COC(=O)c1ccc(CSc2ccccc2NC(=S)Nc2cccc(SC)c2)o1	x	14.4	1.3	-0.1	-6.5	53.9*
CC1CCN(Cc2c(C(=O)N/N=C/c3cc(Cl)ccc3O)nnn2-c2nonc2N)CC1	8.8	1.3	-1.9	20.1	29.8*	-60.4
CC(=O)N1[C@@H]2c3ccc(-c4ccccc4F)c(=O)n3C[C@H]1[C@H](CO)[C@H]2C(=O)N1CCOCC1	x	x	x	x	x	-0.9
O=C(N/N=C/c1ccc(-c2cccc([N+](=O)[O-])c2)o1)c1ccccc1O	19.3*	13.8	0.8	-0.3	25.7	x
COc1cccc(NC(=O)Nc2nnc(-c3ccccc3SCc3ccccc3)s2)c1	7.0	6.7	1.4	-3.1	17.3	-3.2
O=C(NC1CCCC1)[C@H]1[C@H](CO)[C@H]2Cn3c(ccc(-c4cccnc4)c3=O)[C@@H]1N2CCc1ccccc1	x	x	x	x	x	-3.4
O=C(NCC1CCCCC1)[C@H]1N[C@H]2c3ccc(C4=CCCC4)c(=O)n3C[C@H]2[C@@H]1CO	x	x	x	x	x	-4.9
CN1CCN(C(=O)C[C@@H]2C[C@H]3c4cc(NC(=O)CC5CC5)ccc4O[C@H]3[C@H](CO)O2)CC1	x	x	x	x	x	-4.8
COc1cc2c(cc1NC(=O)/C=C/c1ccccc1)oc1ccccc12	20.1*	-5.4	-3.0	4.0	0.5	3.9
COc1ccc(C(=O)Nc2ccc3[nH]ccc3c2)cc1	30.7*	12.6	4.8	-5.2	-5.7	x
O=C(N/N=C/c1ccc(O)cc1)c1cc(-c2ccc3c(c2)OCO3)n[nH]1	27.7*	10.9	3.7	-9.5	-2.8	22.6
CCc1nc(Nc2cccc(F)c2)c2oc3ccccc3c2n1	11.8*	7.2	0.6	-5.0	-7.9	-1.3
COc1cccc(/C=C/C(=O)c2ccc(NS(=O)(=O)c3ccc(C)cc3)cc2)c1	18.5*	-5.8	-2.9	7.6	-6.0	-9.2
Cc1sc(=NC(=O)c2ccco2)n(C)c1-c1ccccc1	2.2	12.7	7.5	3.9	4.1	-8.5
O=C(C[C@H]1CC[C@@H](NC(=O)c2cccc(F)c2)[C@H](CO)O1)NCCN1CCCC1	x	x	x	x	x	-1.7
CS(=O)(=O)c1ccc2nc(NC(=O)c3cc4ccccc4o3)sc2c1	26.4*	-10.0	-1.6	x	-6.0	67.5*
COc1ccc(/C=N\NC(=O)c2cccc(F)c2)cc1COc1ccccc1	16.1*	14.9	2.0	-6.1	-1.1	-4.5
Cc1cc(/C=C2\C(=N)N3N=C(C(C)C)SC3=NC2=O)c(C)n1Cc1ccccc1	1.2	21.3	3.9	-1.0	-6.4	-5.7
O=C(Cn1cnc([N+](=O)[O-])c1)Nc1ccc(Cl)cc1Cl	x	5.2	-3.1	64.4*	-1.5	4.1
CCCCN1CCc2c([nH]c3ccccc23)C1=O	-2.6	13.9	4.6	-4.9	0.6	68.6*
O=C(Nc1cccc(F)c1)Nc1cccc(Cl)c1	42.0*	13.7	-3.1	-4.0	-6.2	55.0*
COc1cccc(C2=NC(C)(C)NC(c3ccccc3O)C2)c1 (stereo not given)	-11.0	24.9	6.0	2.5	7.6	x
Cc1ccc([N+](=O)[O-])cc1N(CC(=O)NC1CCCC1)S(C)(=O)=O	-0.6	4.3	-3.0	5.1	3.6	-6.2
Cc1ccc(S(=O)(=O)N(C)C[C@@H]2Oc3ncc(-c4ccccc4)cc3C(=O)N([C@H](C)CO)C[C@H]2C)cc1	x	x	x	x	x	-2.9
CNC[C@H]1OCCCC[C@H](C)Oc2ccc(NS(C)(=O)=O)cc2C(=O)N([C@@H](C)CO)C[C@@H]1C	x	x	x	x	x	0.7
SMILES	GRIN3A LBD mod	SKN-1 inh	SMARCA2 act	Vif inh	NadD block	esBAF inh
Cc1ccc(Nc2nc(-c3ccc(O)c(O)c3)cs2)nc1	42.6*	x	-2.2	x	x	x
COc1cccc(S(=O)(=O)Nc2ccc3c(c2)[C@@H]2C[C@H](CC(=O)NCc4cccc(F)c4)O[C@@H](CO)[C@@H]2O3)c1	x	x	x	x	x	-7.6
CC1=C(C(=O)Nc2ccccn2)C(c2ccc(Cl)cc2)NC(=S)N1 (stereo not given)	-3.2	9.6	0.9	-17.4	5.3	43.9*
C[C@H]1CN([C@@H](C)CO)C(=O)Cc2cc(N(C)C)ccc2O[C@@H]1CN(C)Cc1ccc(Cl)c(Cl)c1	x	x	x	x	x	-5.0
CC(=O)Nc1ccccc1NC(=O)c1ccc2c(c1)OCO2	x	1.2	-3.8	3.2	-8.8	-6.7
CCC(C)NS(=O)(=O)c1ccc(S(=O)(=O)N(CC(=O)Nc2ccccc2)Cc2ccco2)cc1 (stereo not given)	-7.5	-3.0	-3.3	-12.2	-6.7	3.6
Cc1ccc(Cl)cc1NC(=O)c1cc2ccccc2cc1O	29.9*	24.0	-6.4	-28.8	5.1	-27.9
Cc1cc2oc(C(=O)Nc3ccc(S(=O)(=O)N4CCCC(C)C4)cc3)cc(=O)c2cc1Cl (stereo not given)	14.1*	2.6	1.8	-2.9	27.5	x
COc1ccccc1C(CNC(=O)c1ccc(NS(=O)(=O)c2ccc(F)c(C)c2)cc1)N(C)C (stereo not given)	10.2*	17.5	-1.3	-1.4	-2.7	-6.2
CCC(=O)Nc1ccc2c(c1)OC[C@@H](C)N(C(=O)C1CCC1)C[C@H](C)[C@@H](OC)CN(C)C2=O	x	x	x	x	x	4.0
CCc1ccccc1N(CC(=O)NCc1ccco1)C(=O)CCC(=O)Nc1ccccn1	-0.7	10.8	-0.8	-7.5	-0.5	-1.4
COc1ccccc1C(=O)NC(=S)Nc1ccc(NC(=O)c2cccs2)cc1	30.1*	-8.2	-2.0	16.9	5.0	x
Cc1cc(C(=O)COC(=O)c2ccc(O)cc2)c(C)n1Cc1ccco1	3.9	11.0	1.7	0.3	-0.9	x
COc1ccc(-c2csc3ncnc(N4CCN(c5cccc(Cl)c5)CC4)c23)cc1	17.6*	6.8	x	16.1	6.0	5.8
O=c1[nH]c(/C=C/c2ccccn2)nc2ccccc12	2.9	13.6	2.6	-7.8	-0.1	43.9*
Cc1noc(C)c1S(=O)(=O)Nc1ccc2c(c1)C(=O)N([C@@H](C)CO)C[C@@H](C)[C@H](CN(C)Cc1ccc(Cl)c(Cl)c1)OCCCC[C@@H](C)O2	x	x	x	x	x	-0.2
C[C@@H]1CN([C@@H](C)CO)C(=O)c2cc(-c3ccncc3)cnc2O[C@@H]1CN(C)C(=O)Cc1cccnc1	x	x	x	x	x	-2.6
CCOc1cccc(-c2nc3cc(C)ccc3o2)c1	-1.0	6.3	4.3	23.8	-4.1	50.4*
O=C1C=C(c2ccc(C(=O)O)cc2)C[C@@H](c2ccc(F)cc2)C1	0.2	9.3	6.5	x	0.1	45.3*
